# Screening results (PubChem BioAssay)
# RORg inh = blocks mouse ROR gamma transcriptional activity; P51450; Drosophila S2 Gal4-RORgamma UAS-luciferase reporter, 20 h; Potency, µM (top dose mostly 53.6 µM), without a hit: at the top dose activity change, negative = inhibition, usual class: inhibitors; actives 5.4% (n = 310,000); note: nearly all actives have a fitted effect of over 60% in size
#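 A Gal4/UAS one-hybrid system in insect cells: metallothionein-promoter Gal4–ROR gamma fusion plus Photinus luciferase reporter. Copper sulfate 700 uM final, 20 hr ambient incubation, luminescent detection after 10 min with reagent.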
# Gal4-VP16 FLuc = inhibits Gal4-VP16 luciferase reporter, ROR gamma counter-screen. AID 2546. Potency, µM (titrated, usually from 53.6 µM), without a hit: at the highest dose activity, negative = inhibition, usual class: inhibitors. Drosophila S2 Gal4-VP16 UAS-luciferase, luminescence, 20 h. actives 3.5% (n = 310,000);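 note: Gal4-VP16 expression switched on by copper sulfate through the metallothionein promoter; nearly all actives have a fitted effect of over 50% in size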
# DT40 TDP1 CPT = growth inhibition of DT40 Tdp1-/-;hTDP1 cells with camptothecin (screen for TDP1 inhibitors); chicken DT40 Tdp1-/-;hTDP1 cells + 20 nM CPT, ATP luminescence, 48 h; Potency, µM (highest dose often 46.2 µM), for the others: at the highest dose activity change, negative = growth inhibition, most hits filed as inhibitors; actives 12% (n = 420,000); note: nearly all actives have a fitted effect of over 55% in size
#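 Chicken DT40 Tdp1-/- cells stably complemented with human TDP1 were seeded at 400 cells/well in medium containing 20 nM camptothecin, exposed to pin-transferred compounds, and grown at 37 °C for at least 48 hr. Viability was read as ATP luminescence.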
# TDP1 cell noCPT = qHTS for Inhibitors of human tyrosyl-DNA phosphodiesterase 1 (TDP1): qHTS in cells in absence of CPT; actives 15% (n = 420,000); Potency, µM (top dose mostly 46.2 µM), for the others: at the top dose activity change, negative = growth inhibition, hits mostly inhibitors; DT40 Tdp1-/- hTDP1 cells, no CPT, ATP luminescence, 48 h; note: nearly all actives have a fitted effect of over 55% in size
#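 Luminescent ATP content (CellTiter-Glo) served as the growth readout. Knockout chicken DT40 cells expressing human TDP1 were exposed to compounds without camptothecin for a minimum 48 hr at 37 °C.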
# TDP1 inh = inhibitors of human tyrosyl-DNA phosphodiesterase TDP1 | AID 485290 | Q9NUW8 | Potency, µM (highest dose often 130 µM), inactives show at the top dose activity change, negative = inhibition, hits mostly inhibitors | recombinant TDP1, AlphaScreen DNA substrate cleavage | actives 0.28% (n = 350,000); note: nearly all actives have a fitted effect of over 40% in size
# Target sequence (Q9NUW8 whole entry, looked up): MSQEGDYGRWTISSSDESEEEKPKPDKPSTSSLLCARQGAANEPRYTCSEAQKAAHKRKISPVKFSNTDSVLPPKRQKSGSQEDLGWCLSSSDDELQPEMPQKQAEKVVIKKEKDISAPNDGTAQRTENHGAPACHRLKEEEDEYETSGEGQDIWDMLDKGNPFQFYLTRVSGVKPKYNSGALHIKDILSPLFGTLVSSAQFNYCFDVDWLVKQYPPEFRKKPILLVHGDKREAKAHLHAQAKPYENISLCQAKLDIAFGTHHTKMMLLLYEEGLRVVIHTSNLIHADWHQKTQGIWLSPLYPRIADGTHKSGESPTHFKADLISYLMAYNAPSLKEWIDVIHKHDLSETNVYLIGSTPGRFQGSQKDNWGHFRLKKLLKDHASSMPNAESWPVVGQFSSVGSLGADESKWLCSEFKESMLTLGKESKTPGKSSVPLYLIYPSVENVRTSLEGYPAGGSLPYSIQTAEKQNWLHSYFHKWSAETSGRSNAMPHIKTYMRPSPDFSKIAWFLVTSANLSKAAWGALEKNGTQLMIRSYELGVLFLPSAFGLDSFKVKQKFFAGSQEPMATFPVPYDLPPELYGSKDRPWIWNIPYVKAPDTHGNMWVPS
#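 Recombinant human Tdp1 (E. coli-expressed, 1 nM final) preincubated with compounds 15 min at room temperature, then 5'-biotin/3'-phosphotyrosine-FITC DNA substrate (15 nM final) added for 5 min. AlphaScreen beads (10 ug/ml final) added 10 min; cleavage lowers signal.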
# The depositor's hits bear a star; ? = inconclusive; / = no result shown; [ ] = another dose, or the depositor's remark. A selection: hits, their analogues and other compounds. The true share with any hit is near 19%. Calls come from the whole dose curve; as a rule, active = well fitted curve in the direction sought with a large enough effect; inconclusive = small, poorly fitted or top-dose-only effect, or another doubt; inactive = no such curve, though single readings can be large; an effect the other way counts as inactive or inconclusive. % is set by controls: 0 for no effect and ±100 for the full control effect; potency is the fitted concentration of half-maximal effect.
SMILES,RORg inh,Gal4-VP16 FLuc,DT40 TDP1 CPT,TDP1 cell noCPT,TDP1 inh
O=C(COC(=O)COc1ccccc1[N+](=O)[O-])Nc1ccc(S(=O)(=O)N2CCCCC2)cc1,11%,10%,0%,-18%,4%
COc1cc(O)c(C(=O)O)c(O)c1,1%,-6%,-2%,-1%,-2%[56.1 µM]
COc1ccccc1-c1c(C)nn2c(-c3ccccc3)cc(C)nc12,-4%,0%,15µM*,21µM*,/
CCN(CCCNC(=O)c1cc2c(=O)n(C)c3ccccc3c2s1)Cc1ccccc1,/,/,15µM*,21µM*,-2%
O=C(Nc1ccc(S(=O)(=O)N2CCOCC2)cc1)C1CC1,-16%,7%,-29%,-1%,-8%
CC(C)(CO)Nc1ccc([N+](=O)[O-])cc1[N+](=O)[O-],14%,2%,0%,-19%,5%
CCc1ccc(/C=C/C(=O)C2C(=O)c3ccccc3C2=O)cc1,-42%,?,?,?,8%
CCNC(=O)C(=O)Nc1ccc2c(c1)N(S(=O)(=O)c1cccs1)CCC2,/,/,?,?,0%
COc1cccc(CNc2ccc(S(=O)(=O)N3CCCC3)cn2)c1,/,/,?,?,-1%
CCN(CCCNC(=O)c1cc2cc3ccc(C)cc3nc2s1)c1ccccc1,/,/,?,26µM*,5%
Cc1cc(C(=O)N/N=C/c2cc(Cl)cc([N+](=O)[O-])c2O)c2ccccc2n1,1.6µM*,11µM*,?,?,0%
COc1ccccc1NC(=O)Nc1nc(C(N)Cc2ccc(C(F)(F)F)cc2)cs1 (stereo not given),/,/,13µM*,15µM*,/
COc1ccc(/C=C(/NC(=O)c2ccc(C)cc2)C(=O)N2CCCC2)cc1OC,1%,3%,5%,-3%,8%
CCn1c(CNC(=O)c2ccc(OC)c(OC)c2)nnc1SCC(=O)c1ccc(OC)cc1,-6%,-2%,-20%,?,-2%
Cc1ccccc1OCc1nnc(SCC(=O)Nc2ccc3nc(SCC(=O)Nc4ccccc4)sc3c2)n1C,-3%,?,?,15µM*,8%
Cc1cc(C)cc(NC(=O)CN(Cc2ccccc2)S(C)(=O)=O)c1,-4%,3%,?,13µM*,2%
COc1ccc(OCCNC(=O)C2(C)CCN2Cc2ccc3ccccc3c2)cc1 (stereo not given),/,/,29µM*,16µM*,/
N#Cc1ccccc1NC(=O)CSc1cn[nH]n1,7%,0%,-7%,-5%,3%
Cc1ccc(S(=O)(=O)N(C)/C(=N/S(=O)(=O)c2ccccc2)c2ccccc2)cc1,2%,-5%[0.365 µM],-10%,-7%,3%
CCCCCSc1nc2c(c(=O)[nH]c(=O)n2C)n1CC,/,/,-21%,-13%,/
CC1CCc2c(sc3nc(C(C)(C)C)nc(N4CCN(C(=O)CCl)CC4)c23)C1 (stereo not given),13µM*,13µM*,1.8µM*,2.6µM*,/
C#CCNC(=O)C1=C[C@@H](c2coc3ccccc3c2=O)[C@H](CCCO)[C@@H](OCC)O1,3%,8%,11%,-2%,4%
O=C(Nc1cccc(F)c1)C1CCN(C(=O)N2CCOc3ccccc32)CC1,4%,9%,?,?,/
Cc1ccc(-c2cc(C(=O)Nc3ccccn3)c3ccccc3n2)o1,2%,-17%,?,23µM*,/
COc1cc(C(O)c2nc(-c3ccc(N(C)C)cc3)cs2)ccc1F (stereo not given),/,/,16µM*,23µM*,/
O=[N+]([O-])C1C(c2ccccc2)C12c1ccccc1-c1ccccc12 (stereo not given),/,/,1µM*,1µM*,/
CCOC(=O)Cc1csc(NC(=O)CSc2nc(-c3ccccc3)c(C#N)c(=O)[nH]2)n1,2%,0%,11%,3%,-3%
O=C(Nc1cccc([N+](=O)[O-])c1)Nc1cccs1,36%,1%,23µM*,?,6%
COc1cccc(CN2CCN(C(=O)c3cc(-c4ccccn4)nc4ccc(Cl)cc34)CC2)c1,-17%,0%,?,18µM*,5%
O=C(c1ccccc1)N1c2ncnn2C2(CCCCC2)[C@@H]2CCCC[C@@H]21,/,/,?,?,8%
